Data as given in PubChem BioAssay (NCI).
The panel holds about 79,000 compounds, 15% with a hit somewhere; the sample as a whole holds those more often. Unmarked numbers belong to inactive results. The source made the active and inactive calls. No stated cut-off is given here; in the data, active means growth inhibition above about 70%; inactive means the rest. Where a SMILES comes first, the peptide text is derived from it. The star is where a group is joined. Cbz = O=C(OCc1ccccc1)*

What was measured:
[1] = NCI Yeast Anticancer Drug Screen. Data for the rad50 strain (AID 155);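 further: 0% = growth of vehicle-only cultures of the same strain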; conditions: S. cerevisiae rad50 strain growth inhibition; at 50.0 µM; stronger effect = higher value
Summary of the method: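 Readout: growth inhibition relative to vehicle-treated cultures. Compound exposure was carried out in a genetically defined yeast strain deficient in DNA damage repair.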

[2] = NCI Yeast Anticancer Drug Screen. Data for the mec2-1 strain (AID 157); conditions: S. cerevisiae mec2-1 strain, at 50.0 µM, stronger effect = higher value
Summary of the method: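 Cells of the genetically defined mec2-1 yeast strain are incubated with test compound. Inhibition of growth is calculated against vehicle-treated controls.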

[3] = NCI Yeast Anticancer Drug Screen. Data for the sgs1 mgt1 strain (AID 161);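 further: 0% = growth of cultures given vehicle only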; conditions: S. cerevisiae sgs1 mgt1 strain, at 50.0 µM, stronger effect = higher value
Summary of the method: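 Read-out: growth inhibition vs vehicle controls. Cells: mutant yeast strain deficient in DNA damage repair.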

[4] = NCI Yeast Anticancer Drug Screen. Data for the cln2 rad14 strain (AID 165);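 further: 0% = growth equal to vehicle treated cultures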; conditions: S. cerevisiae cln2 rad14 strain, at 50.0 µM, stronger effect = higher value
Summary of the method: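 The screen exposed genetically defined yeast (cln2 rad14) to test compounds and scored growth inhibition relative to vehicle-treated controls.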

[5] = NCI Yeast Anticancer Drug Screen. Data for the bub3 strain (AID 167); conditions: S. cerevisiae bub3 mutant strain, at 50.0 µM, stronger effect = higher value
Summary of the method: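 Readout: yeast growth inhibition, expressed relative to vehicle-only wells. The test organism is a mutant strain from a panel with lesions in DNA repair or checkpoint genes.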

[6] = NCI Yeast Anticancer Drug Screen. Data for the mlh1 rad18 strain (AID 175); conditions: S. cerevisiae mlh1 rad18 strain growth inhibition; at 50.0 µM; stronger effect = higher value
Summary of the method: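 Compound-treated yeast growth, normalised to vehicle controls. Strain bears defined DNA repair mutations.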

Structure (SMILES) | growth inhibition [1] | growth inhibition [2] | growth inhibition [3] | growth inhibition [4] | growth inhibition [5] | growth inhibition [6]
NC(=O)c1ncn(C2CCC(CP(=O)(O)O)C2)c1N (stereo unspecified) | -7.45% | -14.1% | -9.55% | -28.4% | -7% | 5.8%
N=C(CC(=O)Nc1ccccn1)c1ccccc1 | 1.25% | -28.7% | -23.3% | -32% | -20.9% | -16.6%
O=C1NC(N2CCCC(CO)C2)=N/C1=C\c1ccc(O)cc1 (stereo unspecified) | 13.1% | 2.05% | -15.3% | 33.4% | -9.6% | -31.6%
CC(=O)Oc1cc2oc([O-])c[n+]2c2ccccc12 | 28.6% | 14.2% | 22.7% | 5.45% | 12.6% | 0.95%
NC(=O)c1nnn(Cc2ccccc2)c1C(N)=O | -13.9% | -11.4% | 12.6% | -33.6% | 8% | 3.85%
COc1ccc(CC(N)C(=O)OCCCl)cc1 (stereo unspecified) | 6.65% | -0.4% | 13.8% | 10% | 0.3% | 12%
CN(C)CCCn1ncc(Sc2cc([N+](=O)[O-])ccc2N)c(Cl)c1=O | 2.9% | -6.35% | -12.3% | -8.25% | -5.55% | -6.9%
Cc1cccc(NC(=O)O/N=C(\Cl)C(C)C)c1 | -13.8% | -34.9% | 70% | 0.4% | 35.4% | -43.4%
CCC(=O)NC(OCC1(CC)COC1)(C(F)(F)F)C(F)(F)F | -8.6% | -10.8% | -37.1% | 2.75% | -11.5% | -13.2%
CCC1C[N+]2(C)CCc3cc(OC)c(OC)cc3C2CC1=O (stereo unspecified) | -10.2% | 1.25% | 12.8% | 19.9% | 1.35% | 7%
COc1cc(C(C)C)c(Oc2c(C)c(OC)cc(C(C)C)c2O)cc1C (tested in a mixture with another compound) | -7.5% | -21.4% | -9.6% | -11.1% | 7.9% | 7.4%
COc1ccc(/C=N/N2CCN(/N=C/c3ccc(OC)c(O)c3)CC2)cc1O | 22.1% | 4.5% | 15.1% | 28.6% | 1.05% | 9.85%
Brc1cnc2nc(Cc3ccccc3)[nH]c2c1 | 5.05% | 7.7% | 17.3% | -52.3% | 27% | 2.9%
COC(=O)C1C(O)C(C)C(O)C(C)(O)C=C(C)C2=C3C(=C(C)C(=O)c4c(O)c(c(C)c(OC(C)=O)c43)NC(=O)C(C)=C/C=C\C(C)(O)C(O)C(C)C1O)OCO2 (stereo unspecified) | 14.3% | 1.65% | 0.85% | -1.55% | 3.85% | 6.25%
COC(=O)CCC(=O)CC(=O)C(=O)Nc1ccc(F)cc1 | 3.2% | 3.75% | -1.7% | -2.6% | -15.6% | 7.75%
COC(=O)C(=O)c1c(C(=O)OC)nc2nnc(N)n2c1-c1ccc(OC)cc1 | -13.4% | 0.6% | -0.5% | -26.5% | 8.2% | -14.9%
CSc1ccc(OC(=O)C(C)NC(=O)C(CO)NC(=O)OCc2ccccc2)cc1 (stereo unspecified) | 5.85% | 1.55% | -1.05% | -2% | -1.6% | 15.2%
CC(C)(C)OC(=O)NO | -0.6% | 2.9% | 0% | 1.75% | 5.05% | 4.7%
O/N=C/c1nc2ccccc2s1 | 10.2% | 22.8% | -3.65% | -55.6% | -17.6% | 23.8%
Cc1ccc2cccnc2c1 | 21.9% | -4.6% | -0.95% | 11.2% | 2.85% | 5%
CN(C)Cc1ccccc1COC(=O)c1ccccc1 | 19.1% | 20.1% | 26.1% | 11.4% | 17.4% | 17.5%

Structure (SMILES) | growth inhibition [1] | growth inhibition [2] | growth inhibition [3] | growth inhibition [4] | growth inhibition [5] | growth inhibition [6]
CCNC(=O)OCCN1C(=O)C2C3CCC(O3)C2C1=O (stereo unspecified) | 5.25% | 11.4% | 22.1% | 3.35% | 8.5% | 12.8%
COc1ccccc1/C=N\NC(=O)c1ccccc1O | 13.2% | 11.6% | 11.8% | 21.5% | 41% | 11.3%
CCOC(=O)c1c[nH]c2cc(Cl)ccc2c1=O | 3.85% | 30.5% | 9.65% | 7.9% | 15.3% | -12.9%
O=C(Nc1ccc(Br)cc1)Oc1ccc(-c2ccccc2)cc1 | 28.9% | 9.15% | 4.6% | 18.1% | 41.8% | 18.4%
O=S(=O)(/C=C/S(=O)(=O)c1ccccc1)c1ccccc1 | 98.4% (active) | 98.8% (active) | 98.8% (active) | 97.9% (active) | 98.5% (active) | 98.2% (active)
COC12OCCN(C)C1=CC(=O)C1N=NCC12 (stereo unspecified) | 5.75% | 1.35% | 11.2% | 8.3% | -0.3% | 7.55%
NC(=O)/C(=C\c1ccncc1)c1cccc2ccccc12 | -0.55% | -5.1% | -41.1% | -3.35% | -44% | -7.05%
CCOc1ccccc1N(CCN(C)C)C(=O)C(c1ccccc1)c1ccccc1 | 20.9% | -18.7% | 1.05% | -7.7% | 25.6% | 31.8%
N#C[C@H](c1nc2ccccc2[nH]1)c1nc2ccccc2nc1Cl | 5.5% | 2.5% | 21.9% | 12.8% | 15.3% | 12.7%
O=C(CCC(=O)Oc1ccccc1)Oc1ccccc1 | -15.9% | -1.1% | -31.6% | 3.2% | 28.3% | 13.7%
COC(=O)C(=O)C1CSC2=C(CS(=O)(=O)c3ccccc32)C1=O (stereo unspecified) | -4.55% | -9.5% | -10.6% | -2.15% | -17.5% | -2.1%
CC(C)(CN1CCCCC1)C(=O)/C=C/c1ccc(Cl)cc1 | 34.6% | 11.9% | 36.2% | 38.5% | 12.6% | 46.7%
COc1cc(CC(=O)O)ccc1O | 11.8% | -21.3% | -26.7% | -18.4% | 1.45% | -0.55%
CCN(CC)CCNC(=O)c1ccccc1NC(=O)C(=O)Nc1ccccc1C(=O)NCCN(CC)CC | -46.9% | -13.2% | -55.2% | -5.15% | -60.3% | -41.6%
CCOC(=O)CCC(NC(=O)C(CCC(=O)OCC)NC(=O)OCc1ccccc1)C(=O)O (stereo unspecified) (tested in a mixture with another compound) (Cbz-Glu(OEt)-Glu(OEt)-OH; configuration not given here) | -43.5% | 1.15% | -11.2% | -34.9% | -52.9% | 38.6%
CCCCCOC(=O)CC(CC(=O)OCCCCC)C(=O)OCCCCC | 14.3% | 5.15% | 14% | -3.8% | -28.6% | 1.75%
O=C1NN=CN2C(=O)CCC12 (stereo unspecified) | 26.4% | 3.45% | 14.3% | 4.15% | 14.4% | -3.4%
CCN1CC(O)Cc2ccccc21 (stereo unspecified) | -3.55% | 8.55% | 11.2% | 1.4% | -8.35% | -3.5%
CCOC(=O)C(=O)Nc1ccccc1 | 43.8% | -1.4% | 21% | -21.1% | -4.15% | 18.8%
CNc1nnnn1C1OC(CO)C(O)C1O (stereo unspecified) | -2.15% | -8.9% | -9.6% | 9.35% | -10.7% | -21.4%
